target: Hexose transporter 1 (Plasmodium falciparum) (UniProt O97467); test: ST_JUDE_LEISH: Cytotoxicity at 2uM final concentration against transgenic Leishmania Mexicana promastigotes LmPfHT that are glucose transport deficient and complemented with the Plasmodium falciparum hexose transporter. Activity is measured by DNA content using SYBR green in vitro; type: functional

SMILES	inhibition [%]
COc1cc2c(cc1C(F)(F)F)N(C(=O)Nc1cc(Br)cc(-c3cccnc3)c1)CC2	6.53
Cc1nn(-c2ccnc3cc(Cl)ccc23)c(C)c1C(=O)NCc1cc(Cl)cc(Cl)c1	-0.98
COc1ccc(C(=O)Nc2ccc(Nc3nc(C)cc(N(C)C)n3)cc2)c(OC)c1	6.65
CCOc1cc2ncnc(Nc3ccc(OCc4c(F)cccc4F)c(OC)c3)c2cc1OCC	2.29
CCc1ccc(C2CCN(CCCCNC(=O)c3ccc(-c4ccc(C#N)cc4)cc3)CC2)c(OCCO)c1	3.19
Cc1cc(NC(=O)c2ccsc2)ccc1OC1CCN(Cc2ccc(F)cc2)CC1	2.48
COc1ccc(CN2CCCN(Cc3ccc(C(=O)Nc4ccc(Cl)cc4)cc3)CC2)cc1	5.51
O=C(Nc1ccc(CCNCc2ccccc2)cc1)Nc1ccc(OC(F)(F)F)cc1	-0.14
COc1ccc(C(=O)N2CCC3(CC2)C(=O)N(CC(=O)NCC2CCCCC2)CN3c2ccccc2)c(OC)c1	7.03
CN1CCN(c2ccnc3ccc(NC(=O)Nc4ccc(-c5ccncc5)c(C(F)(F)F)c4)cc23)CC1	9.91
CC(C)CCCC(C)(C)NC[C@@H](O)[C@H](Cc1ccccc1)NC(=O)c1cc(NC(C)C)cc(N2CCCCS2(=O)=O)c1F	5.83
CC(C)(CNCc1ccc(OC(F)(F)F)cc1)c1nc(-c2ccc(Cl)c(O)c2)c(-c2ccncc2)[nH]1	0.11
Cc1[nH]c(C)c(-c2ccc(CCc3ccc(C(F)(F)F)cc3)nc2)c(=O)c1Cl	3.29
Oc1ccc(-c2ccccc2)cc1CNC1CCCCC1	0.92
Fc1ccc2[nH]c(-c3cccc(-c4ccc(CNCc5cnn(-c6ccccc6)n5)cc4)c3)nc2c1	1.9
CC(=O)OC[C@H]1O[C@@H](C#Cc2ccccc2)[C@H](OC(C)=O)[C@@H](OC(C)=O)[C@@H]1OC(C)=O	2.07
NCc1ccc(Nc2nccc(Nc3ccc(-c4ccccc4)cc3)n2)cc1	4.91
CNC(=O)c1cc(F)c(F)cc1Nc1nc(Nc2cccc(CS(C)(=O)=O)c2)ncc1Cl	1.35
Cc1ccc(Nc2nnc(SCC(=O)Nc3ccc(CN4CCCC4)cc3)s2)cc1	-0.59
CCNc1cc(C(=O)N[C@@H](Cc2ccccc2)[C@H](O)CNC(C)(C)Cc2cccc(OC)c2)cc(N2CCCC2=O)c1	-1.02

SMILES	inhibition [%]
CCN1CCN(c2ccc(Nc3c4ccccc4nc4ccccc34)cc2)CC1	10.6
OC1CCCN(Cc2cccc(-c3ccc(-c4nc5cc(C(F)(F)F)ccc5[nH]4)cc3)c2)C1 (stereo not drawn)	2.8
C=CCc1cc(Cc2cnc(N)nc2N)c2ccc(C)nc2c1O	1.88
Brc1ccsc1-c1nc(NCCC(c2ccccc2)c2ccccc2)no1	0.55
COc1cccc(Nc2nc(C)cc(NC3CCCC3)n2)c1	9.71
Nc1ccc2c(N)c3ccccc3nc2c1	0.2
CN1CCN(c2ccc(Nc3nccc(-c4cnn5ncccc45)n3)cc2Cl)CC1	95.1
CN(C)CCNC(=O)c1cc2c(-c3ccc(Cl)cc3)nn(C)c2s1	2.13
Cc1c(Cn2ncc(N3CC(C)NC(C)C3)c(Cl)c2=O)cccc1NC(=O)Nc1ccc(-c2ccccc2)cc1 (stereo not drawn)	3.21
CC(C)c1cc(N)c2cc(NC(=O)COCC(=O)Nc3ccc4nc(C(C)C)cc(N)c4c3)ccc2n1	5.67
COc1cccc(CN2CCC3(CC2)CN(C(=O)Nc2ccc(Cl)c(Cl)c2)C3)c1	3.53
CCCCCN1CCCC1CNS(=O)(=O)c1cccc(C(=O)Nc2cccc(C#N)c2)c1 (stereo not drawn)	4.82
CCN(CC)CCNC(=O)c1ccc(NC(=O)c2cc(-c3ccncc3)nc3ccccc23)cc1	-0.76
COc1ccc(Cl)cc1N1CCN(CCCNC(=O)c2ccc(-c3nc4cc(Cl)c(F)cc4[nH]3)cc2)CC1	2.7
C(=Cc1ccccc1)C=NN=c1cc[nH]c2ccccc12	1.5
COc1cccc(C(=O)NC(NC(=S)Nc2ccc(OC)cc2[N+](=O)[O-])C(Cl)(Cl)Cl)c1 (stereo not drawn)	0.44
CCc1cc2c(Sc3nc4ccccc4[nH]3)ncnc2s1	0.97
c1cc(CN2CCN(CCN3CCOCC3)CC2)cc(-c2csc(-c3nc4ccccc4[nH]3)c2)c1	5.16
O=C(Nc1ccc2c(c1)CCN2C1CCN(Cc2ccc(O)cc2)C1)c1ccco1 (stereo not drawn)	2.04

target: Glucose transporter (Leishmania mexicana) (UniProt O61059); test: ST_JUDE_LEISH: Cytotoxicity at 2uM final concentration against transgenic Leishmania Mexicana promastigotes LmGT2 that are glucose transport deficient and complemented with the L. Mexicana glucose transporter 2. Activity is measured by DNA content using SYBR green in vitro; type: functional

SMILES	inhibition [%]
COc1cc2c(cc1C(F)(F)F)N(C(=O)Nc1cc(Br)cc(-c3cccnc3)c1)CC2	6.18
Cc1nn(-c2ccnc3cc(Cl)ccc23)c(C)c1C(=O)NCc1cc(Cl)cc(Cl)c1	1.27
COc1ccc(C(=O)Nc2ccc(Nc3nc(C)cc(N(C)C)n3)cc2)c(OC)c1	5.62
CCOc1cc2ncnc(Nc3ccc(OCc4c(F)cccc4F)c(OC)c3)c2cc1OCC	0.2
CCc1ccc(C2CCN(CCCCNC(=O)c3ccc(-c4ccc(C#N)cc4)cc3)CC2)c(OCCO)c1	1.5
Cc1cc(NC(=O)c2ccsc2)ccc1OC1CCN(Cc2ccc(F)cc2)CC1	1.6
COc1ccc(CN2CCCN(Cc3ccc(C(=O)Nc4ccc(Cl)cc4)cc3)CC2)cc1	6.65
O=C(Nc1ccc(CCNCc2ccccc2)cc1)Nc1ccc(OC(F)(F)F)cc1	0.49
COc1ccc(C(=O)N2CCC3(CC2)C(=O)N(CC(=O)NCC2CCCCC2)CN3c2ccccc2)c(OC)c1	3.99
CN1CCN(c2ccnc3ccc(NC(=O)Nc4ccc(-c5ccncc5)c(C(F)(F)F)c4)cc23)CC1	10.6
CC(C)CCCC(C)(C)NC[C@@H](O)[C@H](Cc1ccccc1)NC(=O)c1cc(NC(C)C)cc(N2CCCCS2(=O)=O)c1F	7.87
CC(C)(CNCc1ccc(OC(F)(F)F)cc1)c1nc(-c2ccc(Cl)c(O)c2)c(-c2ccncc2)[nH]1	6.94
Cc1[nH]c(C)c(-c2ccc(CCc3ccc(C(F)(F)F)cc3)nc2)c(=O)c1Cl	0.56
Oc1ccc(-c2ccccc2)cc1CNC1CCCCC1	2.38
Fc1ccc2[nH]c(-c3cccc(-c4ccc(CNCc5cnn(-c6ccccc6)n5)cc4)c3)nc2c1	0.03
CC(=O)OC[C@H]1O[C@@H](C#Cc2ccccc2)[C@H](OC(C)=O)[C@@H](OC(C)=O)[C@@H]1OC(C)=O	0.66
NCc1ccc(Nc2nccc(Nc3ccc(-c4ccccc4)cc3)n2)cc1	0.24
CNC(=O)c1cc(F)c(F)cc1Nc1nc(Nc2cccc(CS(C)(=O)=O)c2)ncc1Cl	2.49
Cc1ccc(Nc2nnc(SCC(=O)Nc3ccc(CN4CCCC4)cc3)s2)cc1	0.85
CCNc1cc(C(=O)N[C@@H](Cc2ccccc2)[C@H](O)CNC(C)(C)Cc2cccc(OC)c2)cc(N2CCCC2=O)c1	-0.38

SMILES	inhibition [%]
CCN1CCN(c2ccc(Nc3c4ccccc4nc4ccccc34)cc2)CC1	2.24
OC1CCCN(Cc2cccc(-c3ccc(-c4nc5cc(C(F)(F)F)ccc5[nH]4)cc3)c2)C1 (stereo not drawn)	3.54
C=CCc1cc(Cc2cnc(N)nc2N)c2ccc(C)nc2c1O	0.24
Brc1ccsc1-c1nc(NCCC(c2ccccc2)c2ccccc2)no1	0.06
COc1cccc(Nc2nc(C)cc(NC3CCCC3)n2)c1	5.08
Nc1ccc2c(N)c3ccccc3nc2c1	-1.77
CN1CCN(c2ccc(Nc3nccc(-c4cnn5ncccc45)n3)cc2Cl)CC1	83.8
CN(C)CCNC(=O)c1cc2c(-c3ccc(Cl)cc3)nn(C)c2s1	1.3
Cc1c(Cn2ncc(N3CC(C)NC(C)C3)c(Cl)c2=O)cccc1NC(=O)Nc1ccc(-c2ccccc2)cc1 (stereo not drawn)	5.17
CC(C)c1cc(N)c2cc(NC(=O)COCC(=O)Nc3ccc4nc(C(C)C)cc(N)c4c3)ccc2n1	5.02
COc1cccc(CN2CCC3(CC2)CN(C(=O)Nc2ccc(Cl)c(Cl)c2)C3)c1	3.35
CCCCCN1CCCC1CNS(=O)(=O)c1cccc(C(=O)Nc2cccc(C#N)c2)c1 (stereo not drawn)	3.88
CCN(CC)CCNC(=O)c1ccc(NC(=O)c2cc(-c3ccncc3)nc3ccccc23)cc1	-1.61
COc1ccc(Cl)cc1N1CCN(CCCNC(=O)c2ccc(-c3nc4cc(Cl)c(F)cc4[nH]3)cc2)CC1	3.92
C(=Cc1ccccc1)C=NN=c1cc[nH]c2ccccc12	-2.14
COc1cccc(C(=O)NC(NC(=S)Nc2ccc(OC)cc2[N+](=O)[O-])C(Cl)(Cl)Cl)c1 (stereo not drawn)	-2.26
CCc1cc2c(Sc3nc4ccccc4[nH]3)ncnc2s1	-0.12
c1cc(CN2CCN(CCN3CCOCC3)CC2)cc(-c2csc(-c3nc4ccccc4[nH]3)c2)c1	4.63
O=C(Nc1ccc2c(c1)CCN2C1CCN(Cc2ccc(O)cc2)C1)c1ccco1 (stereo not drawn)	-0.34

From ChEMBL document CHEMBL3433997, “St. Jude Leishmania screening dataset” (2016)
